Source: PubChem BioAssay (NCI)
The panel holds about 83,000 compounds, 20% with a hit somewhere; the sample as a whole holds those more often.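 Cell lines were cultured in 96-well plates, exposed to a single compound concentration, and assessed for percent growth 48 hours later.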 A number with no mark means an inactive call. Active and inactive are the calls of the source. Rule for the calls: active = growth percent below 10; inactive = the rest.

Columns and labels:
Test in all cases: NCI-60 one-dose screen, 48 h (100 = growth as untreated, 0 = no growth, -100 = all killed)
Settings in all cases: 10 µM unless noted
SR leukemia = test system: SR leukemia
RPMI-8226 leukemia = test system: RPMI-8226 leukemia
OVCAR-8 ovarian = test system: OVCAR-8 ovarian
OVCAR-5 ovarian = test system: OVCAR-5 ovarian
OVCAR-4 ovarian = test system: OVCAR-4 ovarian
IGROV1 ovarian = test system: IGROV1 ovarian
OVCAR-3 ovarian = test system: OVCAR-3 ovarian
HS 578T breast = test system: HS 578T breast
NCI/ADR-RES ovarian = test system: NCI/ADR-RES ovarian
SK-OV-3 ovarian = test system: SK-OV-3 ovarian

Structure (SMILES)	growth (SR leukemia)	growth (RPMI-8226 leukemia) [%]	growth (OVCAR-8 ovarian) [%]	growth (OVCAR-5 ovarian) [%]	growth (OVCAR-4 ovarian) [%]	growth (IGROV1 ovarian) [%]	growth (OVCAR-3 ovarian) [%]	growth (HS 578T breast) [%]	growth (NCI/ADR-RES ovarian) [%]	growth (SK-OV-3 ovarian) [%]
COCCn1cc(-c2csc(-c3c[nH]c4ccccc34)n2)c2cccnc21	8.15% (active)	43.8	38.6	75.7	44.3	41.8	20.7	57.4	12.7	
C=CCn1cc(-c2nc3ccccc3s2)c2cc(-c3ccc4c5c(cccc35)C(=O)N(CCO)C4=O)ccc21	104%	99.3	91.2	92.9	99.6	77.7	105	104	98.3	
COc1cc(C=Nc2oc(-c3ccccc3)c(-c3ccccc3)c2C#N)cc(CN2CCCC2)c1O	80.9%	100	107	102	95.5		105	90.2	104	111
Nc1cc(Br)cc2c1[nH]c(=O)c1ccccc12	90.7%	96.1	86.2	92.3	84.2		94.4	91.6	91.7	105
Clc1ccc(Nc2ncc(Cc3cccc(Cl)c3Cl)s2)cc1	102%	89.4	98	85.8	94.8	93.3	100	102	93.3	
N#Cc1c(-c2cccc(Cl)c2)cc(-c2cccnc2)[nH]c1=O	21.9%	88.8	98.1		102	72.4	47.2	62.7	80.3	90.7
CCCC(O)Cn1ncc(C(=O)OCC)c1NC(=O)NCc1cccc(C(F)(F)F)c1 (stereo not drawn)	76.1%	47.9	102		104	83.8	100	107	86.4	84.8
